The results in this text go back to PubChem BioAssay (NCATS).

“And” between values parts separate entries of the source, which are not always exact repeats. Equal values may be shown once. Inconclusive results are not listed. The source made the active and inactive calls. Unless noted, the call rests on the fitted dose curve; in most records, active means well fitted curve in the direction sought with a large enough effect; inconclusive means small, poorly fitted or top-dose-only effect, or another doubt; inactive means no such curve, though single readings can be large; an effect the other way counts as inactive or inconclusive.

In experiment [1] the target is Thyroid hormone receptor beta (Homo sapiens) (UniProt P10828). As to the kind of experiment: qHTS assay for small molecule agonists of thyroid hormone receptor beta signaling (AID 588545; calls by dose curve;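 further: 0% = DMSO only and 100% = 10 nM T3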). The following applies: TR-UAS-bla GripTite HEK 293, beta-lactamase ratio, agonist mode, 18 h, percent of T3 response, DMSO as zero; series mostly up to 76.7 µM. In outline:
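Beta-lactamase reporter activity under TR response element control is measured in HEK 293 cells after 18 hrs compound exposure. Signal is ratiometric CCF4 fluorescence, 460/530 nm.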
(qHTS replaces the single test concentration by a dilution series.)

Experiment [2] is described as follows: qHTS assay for small molecule antagonists of retinoid X receptor alpha signaling (AID 588546; active means well fitted inhibition curve with a large enough effect in the signal ratio, with a control signal flat, not every such curve was filed as active; the % refers to the signal ratio;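 further: cells stimulated with 9-cis-retinoic acid as agonist; on the % scale 0 is the no-effect control and ±100 the full control effect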). The following applies: HEK293T RXRa-UAS-bla, beta-lactamase ratio, antagonist mode; measured here: W530 green channel, cytotoxicity proxy. In outline: (§1)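 Beta-lactamase reporter inhibition, read as CCF4 fluorescence ratio (ex 405, em 460/530 nm) after 2 h at RT. HEK293T UAS-bla cells, 2500/well, were stimulated with 9-cis-RA at 500 or 100 nM final alongside test compound for 18 h at 37 C.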

Experiment [3] deals with Retinoic acid receptor RXR-alpha (Homo sapiens) (UniProt P19793). The experiment is described as above. To be noted: HEK293T RXRa-UAS-bla, beta-lactamase ratio, antagonist mode. In outline:
as §1

Experiment [4] has as its target Voltage-gated inwardly rectifying potassium channel KCNH2 (Homo sapiens) (UniProt Q12809). The experiment is described as follows: qHTS Assay for Small Molecule Inhibitors of the Human hERG Channel Activity (AID 588834).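 Further: top concentration of the series differs between compounds; on the % scale 0 is the no-effect control and ±100 the full control effect; lower thallium flux fluorescence means stronger hERG block; nearly all actives have a fitted effect of over 50% in size.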 The following applies: U2OS BacMam hERG, FluxOR thallium flux fluorescence; series mostly up to 46.1 µM. The procedure, abridged:
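Concentration-response qHTS measuring drop in thallium-sensitive dye signal. U2OS cells carrying BacMam hERG; compound exposure ~10 min, then stimulation buffer and 2 min read at 1 sec intervals.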

For experiment [5], the target named is Luciferin 4-monooxygenase (Photinus pyralis) (UniProt P08659). The experiment is described as follows: Biochemical firefly luciferase enzyme assay for NPC (AID 624030).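 Further: purified P. pyralis luciferase at 10 nM with luciferin and ATP substrate; 0% = DMSO and -100% = full luciferase inhibition by PTC124 control; nearly all actives have a fitted effect of over 70% in size.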 The following applies: purified P. pyralis luciferase, luminescence, 5 min; series mostly up to 58.6 µM. In outline:
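Counter-screen for direct inhibition of the luciferase enzyme by approved-drug library compounds, run at 10 nM enzyme in 50 mM Tris acetate (final). Luminescence was read within 5 min of enzyme-buffer addition and normalized to PTC124 versus DMSO (0%).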

Experiment [6] is described as follows: S16 Schwann cell viability assay (CellTiter-Glo assay) (AID 624031).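 Further: cellular ATP luminescence as a viability measure; plate controls were DMSO-treated cells for no effect and cell-free wells for full effect; nearly all actives have a fitted effect of over 70% in size.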 The following applies: S16 rat Schwann cells viability, 24 h; series mostly up to 57.5 µM. In outline: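 This viability control uses native rat S16 Schwann cells grown in DMEM plus 10% FBS. After a 24 h compound treatment at 37 °C, CellTiter-Glo luminescence reports ATP content, scaled against DMSO-treated and cell-free wells.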

Experiment [7] is described as follows: S16 Schwann cell PMP22 intronic element firefly luciferase assay (AID 624032).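 Further: plate controls were DMSO for no effect and PTC124 positive control mean for full effect; nearly all actives have a fitted effect of over 30% in size.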 To be noted: S16 rat Schwann cells, PMP22 element FLuc, 24 h; series mostly up to 57.5 µM. In outline:
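Rat S16 Schwann cells stably carrying a PMP22 intronic element-driven Fluc reporter were seeded overnight, then exposed to compounds for 24 h at 37 °C. Luminescence was normalized to PTC124 (positive control) and DMSO (0% activity).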

A short description of experiment [8]: qHTS assay for small molecule agonists of the antioxidant response element (ARE) signaling pathway (AID 651741; active means well fitted activation curve with a large enough effect in the signal ratio; the % refers to the signal ratio; further: potency means the concentration at half of the fitted maximal effect; on activation: % of control where 0% means no effect). The following applies: HepG2 ARE-bla reporter, beta-lactamase FRET ratio, 16 h; series mostly up to 96 µM. In outline: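 Compounds in DMSO are pinned onto HepG2 ARE-bla cells (2,000/well) that were preincubated 5 h; plates stay 16 h at 37 C, then beta-lactamase activity is detected with LiveBLAzer B/G substrate by fluorescence.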

A short description of experiment [9]: qHTS assay for small molecule activators of the p53 signaling pathway (AID 651743; active means well fitted activation curve with a large enough effect in the signal ratio, not every such curve was filed as active; the % refers to the signal ratio; further: % of control where 0% means no effect). The following applies: HCT-116 p53RE-bla, beta-lactamase FRET ratio, 16 h; activation: stronger effect = higher value. In outline:
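Cell-based beta-lactamase reporter (p53 response elements, HCT-116 background). After a 5-hour preincubation, cells received compound for 16 hours at 37 C; substrate development ran 2 hours at room temperature.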

Experiment [10] in a line: qHTS assay for small molecule activators of the nuclear factor-kappa B (NF-kB) signaling pathway (AID 651749; active means well fitted activation curve with a large enough effect in the signal ratio; the % refers to the signal ratio; further: % of control where 0% means no effect). The following applies: NF-kB-bla ME-180 cells, beta-lactamase FRET ratio, 16 h; stronger effect = higher value. The procedure, abridged:
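Screening used 2,000 ME-180 reporter cells per well exposed to pinned compound (23 nL) or DMSO; after 16 hr at 37C, beta-lactamase expression under NF-kB control was assessed through FRET.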

The nature of experiment [11]: qHTS assay for small molecule disruptors of the mitochondrial membrane potential - 1 hr assay (AID 651754; calls by dose curve; further: nearly all actives have a fitted effect of over 35% in size; further: potency means the concentration at half of the fitted maximal effect). The following applies: series mostly up to 92.2 µM. The procedure, abridged: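 HepG2, 2,000 cells/well, overnight attachment; cpd or DMSO 1 hr, 37C/5% CO2; Mito-MPS dye 30 min, 37C; fluorescence monomer (490/535) and aggregate (540/590).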
Experiment [12] can be described thus: qHTS assay for small molecule disruptors of the mitochondrial membrane potential - 5 hr assay (AID 651755; calls by dose curve; further: nearly all actives have a fitted effect of over 40% in size; further: potency means the concentration at half of the fitted maximal effect). The following applies: JC-1-type ratio dye; series mostly up to 92.2 µM. The procedure, abridged:
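HepG2 cells, attached overnight at 37C, were exposed to compound or DMSO for 5 hr at 37C, 5% CO2. Mito-MPS dye was then added for 30 min, and fluorescence read at 490/535 nm (monomers) and 540/590 nm (aggregates).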

Experiment [13] addresses Tumor necrosis factor (Homo sapiens) (UniProt P01375). The experiment is described as follows: qHTS assay to identify small molecules that stimulate Tumor Necrosis Factor-alpha (TNF-alpha) secretion (AID 651757; active means well fitted curve in the direction sought with a large enough effect in the signal ratio; the % refers to the signal ratio; further: 0% is about no effect). To be noted: Human cells, HTRF 665/615 ratio; series mostly up to 92.2 µM. In outline:
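Read-out is HTRF, a TR-FRET sandwich of cryptate- and XL665-labeled anti-TNF-alpha antibodies detecting cytokine secreted by THP-1 cells. Cells had been incubated with test compounds at 37 C for 17 hrs beforehand.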

Experiment [14] in a line: qHTS assay to identify small molecules that stimulate interleukin-8 (IL-8) secretion (AID 651758; active means well fitted activation curve with a large enough effect in the signal ratio; the % refers to the signal ratio; further: 0% is about no effect). The following applies: HTRF ratio (665/615); series mostly up to 92.2 µM. The procedure, abridged:
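THP-1, 2000 cells/well; cpd 16 h, 37 C; add cryptate + XL665 anti-IL-8 Abs; RT 1-3 h; TR-FRET read.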

Experiment [15] can be described thus: S16 Schwann cell PMP22 intronic element beta-lactamase assay (AID 624044; calls by dose curve;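 further: 0% = DMSO and -100% = potassium clavulanate positive control; nearly all actives have a fitted effect of over 15% in size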). The following applies: S16 rat Schwann cells, PMP22 element beta-lactamase FRET, 24 h; ratio activity, negative = inhibition: at 38.3 µM (top of the series) unless noted. In outline:
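Rat S16 Schwann cells with beta-Lac driven by a PMP22 intronic element, compound-treated 24 h at 37 °C. LiveBLAzer FRET B/G read: 460 nm normalized to potassium clavulanate vs DMSO; 535 nm FRET as viability; concentration-effect curves classified.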

In experiment [16] the target is Glutaminase kidney isoform, mitochondrial (Homo sapiens) (UniProt O94925). The experiment is described as follows: qHTS for Inhibitors of Glutaminase (GLS): LOPAC Validation (AID 624146). Further: potency means the concentration at half of the fitted maximal effect; nearly all actives have a fitted effect of over 60% in size. To be noted: glutaminase enzyme activity inhibition. The procedure, abridged: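 Glutamate formation by hKGA was monitored fluorometrically using coupled glutamate oxidase, HRP and Amplex Red. Substrate was added as 1 mM L-glutamine solution; incubation was 30 min at RT after an initial read.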

The nature of experiment [17]: qHTS of Trypanosoma Brucei Inhibitors: LOPAC Validation (AID 624147). Further: 0% is about no effect. The following applies: purified enzyme assay, luminescence, 45 min; series mostly up to 57.5 µM. The procedure, abridged: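 Screened from lowest to highest concentration, compounds were pinned into TbPYK/substrate mixtures, and ADP (130 uM final) was added. Plates sat at room temperature for 45 min prior to Kinase-Glo Plus detection by luminescence.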

In experiment [18] the target is Glucagon-like peptide 1 receptor (Homo sapiens) (UniProt P43220). The experiment is described as follows: qHTS of GLP-1 Receptor Agonists: LOPAC Validation (AID 624148).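 Further: 0% is about no effect; higher luminescence signal means agonism.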 The following applies: GLP-1R agonist cell assay; series mostly up to 46.1 µM. The procedure, abridged: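 HEK293 cells stably co-expressing a cAMP-responsive luciferase reporter and a hypersensitive GLP-1R were plated 12 h at 37 °C and exposed to compounds for 4-6 hr at 37 °C, 5% CO2. Luminescence was read 12 min after adding detection reagent.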

Experiment [19] can be described thus: qHTS of Nrf2 Activators: LOPAC Validation (AID 624149). Further: 0% is about no effect. To be noted: Nrf2/ARE reporter cell assay; series mostly up to 46.1 µM. In outline:
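Luminescence read-out of ARE-luciferase activation: AREc32_Fluc cells treated with compounds for 24 hr at 37 deg C, then lysed with Steady-Glo for 30 min at room temperature before reading.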

Experiment [20] can be described thus: HTS Assay for Allosteric Antagonists of the Human D2 Dopamine Receptor: Hit Validation in HTRF (AID 624455).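 Further: stable D1 dopamine receptor cell line scored for blocking the D1 response; on the % scale 0 is the no-effect control and ±100 the full control effect.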 To be noted: Cells stably expressing D1 dopamine receptor, inhibition mode; series mostly up to 46.1 µM. The procedure, abridged:
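First, antagonism was screened by calcium flux in a force-coupled, inducible Hek293 Trex D2 line challenged with EC80 dopamine. Hits then went into an HTRF assay in cells stably expressing D1, testing inhibition of the D1 response.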
(Time-resolved FRET reads energy transfer from a long-lived donor to a nearby acceptor.)

Luciferin 4-monooxygenase (Photinus pyralis), sequence (P08659 whole entry, looked up): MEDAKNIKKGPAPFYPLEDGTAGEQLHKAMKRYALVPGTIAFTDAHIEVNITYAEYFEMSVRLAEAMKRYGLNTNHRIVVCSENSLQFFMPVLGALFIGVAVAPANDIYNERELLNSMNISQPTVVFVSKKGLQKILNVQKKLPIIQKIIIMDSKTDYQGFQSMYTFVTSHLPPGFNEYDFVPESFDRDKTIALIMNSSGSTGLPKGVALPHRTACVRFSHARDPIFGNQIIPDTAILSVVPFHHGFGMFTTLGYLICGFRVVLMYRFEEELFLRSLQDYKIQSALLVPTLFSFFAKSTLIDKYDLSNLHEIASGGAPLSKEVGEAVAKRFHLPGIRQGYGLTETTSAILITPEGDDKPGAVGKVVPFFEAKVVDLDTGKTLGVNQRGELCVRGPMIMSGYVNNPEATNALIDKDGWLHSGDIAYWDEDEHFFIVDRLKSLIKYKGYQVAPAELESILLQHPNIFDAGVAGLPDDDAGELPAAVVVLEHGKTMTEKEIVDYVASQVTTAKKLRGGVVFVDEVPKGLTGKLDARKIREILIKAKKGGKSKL
Voltage-gated inwardly rectifying potassium channel KCNH2 (Homo sapiens), sequence (Q12809 whole entry, looked up): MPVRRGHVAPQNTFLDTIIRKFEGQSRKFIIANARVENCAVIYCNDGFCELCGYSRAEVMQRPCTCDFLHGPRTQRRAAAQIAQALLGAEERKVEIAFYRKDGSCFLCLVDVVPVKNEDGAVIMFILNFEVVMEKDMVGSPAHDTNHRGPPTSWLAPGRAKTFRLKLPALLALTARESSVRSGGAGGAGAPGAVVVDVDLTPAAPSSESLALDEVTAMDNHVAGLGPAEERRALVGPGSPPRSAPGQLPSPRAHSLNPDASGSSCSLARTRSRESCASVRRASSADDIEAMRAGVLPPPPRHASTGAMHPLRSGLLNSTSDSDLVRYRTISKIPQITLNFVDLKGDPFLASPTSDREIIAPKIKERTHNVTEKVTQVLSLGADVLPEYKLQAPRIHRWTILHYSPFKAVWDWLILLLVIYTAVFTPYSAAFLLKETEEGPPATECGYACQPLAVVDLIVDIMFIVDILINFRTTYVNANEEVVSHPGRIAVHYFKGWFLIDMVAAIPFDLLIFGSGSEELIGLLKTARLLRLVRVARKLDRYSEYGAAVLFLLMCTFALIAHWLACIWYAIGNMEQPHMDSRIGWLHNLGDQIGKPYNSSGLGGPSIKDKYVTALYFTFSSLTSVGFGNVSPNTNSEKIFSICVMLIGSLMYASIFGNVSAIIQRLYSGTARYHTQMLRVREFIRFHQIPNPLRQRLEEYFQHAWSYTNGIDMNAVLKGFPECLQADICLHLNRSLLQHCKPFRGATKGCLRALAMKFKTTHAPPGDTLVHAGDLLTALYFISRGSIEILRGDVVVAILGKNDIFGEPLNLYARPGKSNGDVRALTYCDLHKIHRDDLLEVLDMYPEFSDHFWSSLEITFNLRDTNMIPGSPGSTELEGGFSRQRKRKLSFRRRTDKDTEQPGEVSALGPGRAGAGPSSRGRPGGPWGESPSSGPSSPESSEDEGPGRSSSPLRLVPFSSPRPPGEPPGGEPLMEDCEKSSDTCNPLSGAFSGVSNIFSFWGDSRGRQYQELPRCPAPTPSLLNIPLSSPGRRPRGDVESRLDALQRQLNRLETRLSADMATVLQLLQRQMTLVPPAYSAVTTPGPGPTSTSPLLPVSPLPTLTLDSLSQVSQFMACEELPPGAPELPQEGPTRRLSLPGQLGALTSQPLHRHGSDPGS
Tumor necrosis factor (Homo sapiens), sequence (P01375 whole entry, looked up): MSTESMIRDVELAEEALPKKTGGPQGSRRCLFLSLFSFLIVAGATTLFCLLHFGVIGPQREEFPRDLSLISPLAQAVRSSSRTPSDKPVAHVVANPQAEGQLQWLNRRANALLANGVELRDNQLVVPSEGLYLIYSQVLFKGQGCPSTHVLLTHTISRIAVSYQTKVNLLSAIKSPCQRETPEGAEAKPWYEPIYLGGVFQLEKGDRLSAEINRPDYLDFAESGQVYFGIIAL
Thyroid hormone receptor beta (Homo sapiens), sequence (P10828 whole entry, looked up): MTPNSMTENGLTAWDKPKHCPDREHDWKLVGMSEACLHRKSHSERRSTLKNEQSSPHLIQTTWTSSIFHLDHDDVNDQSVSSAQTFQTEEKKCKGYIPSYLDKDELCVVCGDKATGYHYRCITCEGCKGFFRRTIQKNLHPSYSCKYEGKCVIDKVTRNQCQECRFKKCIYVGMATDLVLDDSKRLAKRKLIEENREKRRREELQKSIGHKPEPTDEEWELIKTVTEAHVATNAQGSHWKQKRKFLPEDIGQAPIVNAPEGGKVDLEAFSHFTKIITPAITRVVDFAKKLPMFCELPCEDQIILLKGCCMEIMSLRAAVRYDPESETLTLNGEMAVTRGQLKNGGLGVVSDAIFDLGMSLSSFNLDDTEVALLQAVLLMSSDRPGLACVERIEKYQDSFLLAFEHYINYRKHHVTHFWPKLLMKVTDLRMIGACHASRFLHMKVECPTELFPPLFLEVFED
Retinoic acid receptor RXR-alpha (Homo sapiens), sequence (P19793 whole entry, looked up): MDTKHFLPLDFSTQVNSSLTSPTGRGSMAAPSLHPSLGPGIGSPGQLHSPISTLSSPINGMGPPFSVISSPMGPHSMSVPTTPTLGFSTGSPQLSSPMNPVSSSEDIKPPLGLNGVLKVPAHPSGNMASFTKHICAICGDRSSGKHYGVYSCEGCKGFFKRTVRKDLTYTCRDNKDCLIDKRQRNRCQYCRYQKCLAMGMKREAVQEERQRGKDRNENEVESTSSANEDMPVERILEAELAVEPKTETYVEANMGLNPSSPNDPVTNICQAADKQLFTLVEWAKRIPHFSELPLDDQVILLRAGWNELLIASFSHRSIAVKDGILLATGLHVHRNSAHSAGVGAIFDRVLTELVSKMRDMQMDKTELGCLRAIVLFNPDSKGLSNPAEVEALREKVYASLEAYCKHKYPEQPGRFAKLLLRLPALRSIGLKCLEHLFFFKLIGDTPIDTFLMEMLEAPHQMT
Glutaminase kidney isoform, mitochondrial (Homo sapiens), sequence (O94925 whole entry, looked up, canonical isoform): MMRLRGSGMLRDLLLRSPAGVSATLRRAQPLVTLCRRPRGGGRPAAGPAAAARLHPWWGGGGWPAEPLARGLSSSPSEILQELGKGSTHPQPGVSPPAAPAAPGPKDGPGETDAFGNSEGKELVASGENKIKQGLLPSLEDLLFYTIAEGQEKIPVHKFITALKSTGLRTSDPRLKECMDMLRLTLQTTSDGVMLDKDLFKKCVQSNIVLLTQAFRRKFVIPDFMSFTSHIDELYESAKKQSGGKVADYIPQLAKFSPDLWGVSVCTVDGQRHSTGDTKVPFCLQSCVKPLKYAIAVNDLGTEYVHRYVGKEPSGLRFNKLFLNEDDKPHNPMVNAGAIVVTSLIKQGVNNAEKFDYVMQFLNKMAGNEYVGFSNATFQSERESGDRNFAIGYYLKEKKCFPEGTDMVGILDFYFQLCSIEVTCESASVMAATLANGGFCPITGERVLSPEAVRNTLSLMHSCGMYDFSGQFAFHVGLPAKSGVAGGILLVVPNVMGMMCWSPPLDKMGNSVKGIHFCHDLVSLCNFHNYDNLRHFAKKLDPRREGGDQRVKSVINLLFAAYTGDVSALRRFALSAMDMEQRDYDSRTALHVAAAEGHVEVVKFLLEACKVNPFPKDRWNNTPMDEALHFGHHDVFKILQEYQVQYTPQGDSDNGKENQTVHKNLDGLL
Glucagon-like peptide 1 receptor (Homo sapiens), sequence (P43220 whole entry, looked up): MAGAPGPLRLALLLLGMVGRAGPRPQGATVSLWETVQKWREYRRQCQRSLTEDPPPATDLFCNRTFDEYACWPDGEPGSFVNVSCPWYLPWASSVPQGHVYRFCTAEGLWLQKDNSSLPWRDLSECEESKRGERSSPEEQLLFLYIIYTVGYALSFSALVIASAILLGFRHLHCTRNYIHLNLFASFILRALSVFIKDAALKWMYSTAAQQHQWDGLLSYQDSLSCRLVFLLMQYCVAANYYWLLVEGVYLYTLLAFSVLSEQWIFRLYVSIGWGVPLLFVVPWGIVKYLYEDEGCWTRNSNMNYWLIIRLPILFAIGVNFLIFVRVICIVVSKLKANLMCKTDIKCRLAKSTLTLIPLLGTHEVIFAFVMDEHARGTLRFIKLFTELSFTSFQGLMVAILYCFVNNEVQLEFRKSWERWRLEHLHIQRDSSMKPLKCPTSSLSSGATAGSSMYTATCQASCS

Take `CC[C@H]1OC(=O)[C@H](C)[C@@H](O[C@H]2C[C@@](C)(OC)[C@@H](O)[C@H](C)O2)[C@H](C)[C@@H](O[C@@H]2O[C@H](C)C[C@H](N(C)C)[C@H]2O)[C@](C)(O)C[C@@H](C)CN(C)[C@H](C)[C@@H](O)[C@]1(C)O`: in experiment [1], the outcome was inactive. The max response in [2] is 13.1%; in experiment [3] it was -8.56% (inactive). The Potency result in [4], in experiment [5], in [6], in experiment [7], in experiment [8] and in [11] was “inactive” each time. For the same compound, the Potency result in experiment [12] and in [13] was “inactive” in each case. The activation in experiment [9] was -5.82% (inactive); in [10], -0.197% (inactive).
With `COC(=O)c1ccccc1O`, the outcome in experiment [1] was inactive. In addition, the max response in [2] is 1.7% and -5.56%; in [3] it was -1.72% (inactive) and -1.77% (inactive). The Potency result in experiment [4], in experiment [5], in [6], in experiment [7], in [8] and in experiment [13] was “inactive” in each case. Besides, in experiment [9], the activation was 0.469% (inactive) and 1.6% (inactive).
For the compound `OC[C@H]1O[C@@H]2O[C@H]3[C@H](O)[C@@H](O)[C@@H](O[C@H]4[C@H](O)[C@@H](O)[C@@H](O[C@H]5[C@H](O)[C@@H](O)[C@@H](O[C@H]6[C@H](O)[C@@H](O)[C@@H](O[C@H]7[C@H](O)[C@@H](O)[C@@H](O[C@H]1[C@H](O)[C@H]2O)O[C@@H]7CO)O[C@@H]6CO)O[C@@H]5CO)O[C@@H]4CO)O[C@@H]3CO`, the outcome in experiment [1] was inactive. Further, the max response in [2] was 2.15% and -14.7%; in experiment [3], -7.96% (inactive) and -14.1% (inactive). Moreover, the Potency entry in experiment [4], in [5], in experiment [6], in experiment [7], in experiment [8] and in experiment [11] was “inactive” throughout. Also, the Potency entry in experiment [12], in experiment [13] and in [14] was “inactive” each time.
Take `C=CC(C)(O)CC/C=C(\C)CCC=C(C)C` (stereo not given): the outcome in experiment [1] was inactive. Moreover, the max response is -3.85% in [2] and 13.1% (inactive) in experiment [3]. In addition, the Potency entry in experiment [4], in experiment [5], in experiment [6] and in experiment [7] was “inactive” in each case. For the same compound, in [9], the activation is -1.4% (inactive).
For `CC(C)CCCCCCc1ccc(O)cc1`, the outcome in [1] was inactive. The Potency result in experiment [4], in [5], in experiment [6] and in experiment [7] was “inactive” throughout. In [15], the ratio activity, negative = inhibition is -8.37% (inactive). The activation in experiment [9] is 2.32% (inactive).
As for `Cc1ccc(S(=O)(=O)NCl)cc1`, the outcome in experiment [1] was inactive. Moreover, the max response in experiment [2] is -12.9%; in experiment [3], 17.1% (inactive). The Potency result in experiment [4], in experiment [5], in [6], in experiment [7] and in experiment [8] was “inactive” throughout. Moreover, in experiment [9], the activation was -0.574% (inactive).
Take `Oc1ccc(/C=C/c2cc(O)cc(O)c2)cc1`: the outcome in experiment [1], in [17], in experiment [18], in experiment [19] and in experiment [20] was inactive. Besides, the max response was 8.43% in experiment [2] and -15.1% (inactive) in experiment [3]. The Potency entry in experiment [4] was “inactive”. Besides, the Potency in [16] is 5.01 µM (active); in [8] it was 19.3 µM (active) and 37.6 µM (active); in [11], 1.88 µM (active); in [12], 5.31 µM (active). In experiment [9], the activation was 5.17% (inactive) and 7.3% (inactive).
Consider `OC[C@H]1O[C@@](CO)(O[C@H]2O[C@H](CO)[C@@H](O)[C@H](O)[C@H]2O)[C@@H](O)[C@@H]1O`, for which, in experiment [1], the outcome was inactive. Also, the values for the max response in [2] and in experiment [3] were -3.43% and 4.65% (inactive), respectively. In addition, the Potency entry in [4], in experiment [5], in experiment [6] and in [7] was “inactive” in each case. For the same compound, in [15], the ratio activity, negative = inhibition was 0% (inactive).
